Laboratory results published in the supplement of paper PMC10646978.
± gives the standard deviation.

Legend:
Conditions in all cases: modulator concentration 10 µM
[1] = tested on: RAW-Dual (murine macrophage reporter line); experiment: NF-kB reporter (SEAP) activity fold change vs agonist alone; higher = enhanced NF-kB activity
Outline: (§1)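 RAW-Dual murine macrophage reporter cells were plated at 50 000 per well in 384-well plates, pin-transferred compound to 10 μM final, and pre-incubated for 1 hour at 37 °C before a PRR agonist was added and the cells incubated overnight. NF-κB activity was read from supernatant SEAP with QUANTI-Blue at 620 nm absorbance, and IRF activity from Lucia luciferase with QUANTI-Luc by luminescence. Each signal was expressed as fold change by dividing by the mean agonist-only control on the same plate. Two replicate plates were averaged, with errors obtained by propagation.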

[2] = tested on: RAW-Dual (murine macrophage reporter line); experiment: IRF reporter (Lucia luciferase) activity fold change vs agonist alone; higher = enhanced IRF activity
Outline: as §1

[3] = tested on: RAW-Dual (murine macrophage reporter line); experiment: viability score (confluency relative to resting cells, overnight) (fraction); higher = more viable, active = viable (0.7 or more)
Outline: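 In 384-well plates, RAW-Dual macrophages received compound at a final 10 μM overnight. Two confluency masks were then made with IncuCyte software from IncuCyte images of all imaged wells. The viability score is defined as confluency relative to resting cells. Passing the cutoff required both masks to lie above 70% of resting cells.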

[4] = agonist: CpG ODN 1826 0.5 ug/mL

Structure (SMILES) | NF-kB reporter [1, 4] | NF-kB reporter ([1]; agonist: LPS 0.1 ug/mL) | NF-kB reporter ([1]; agonist: MPLA […]) | IRF reporter ([2]; agonist: 3'3'-cGAMP 10 ug/mL) | IRF reporter ([2]; agonist: LPS 0.1 ug/mL) | IRF reporter ([2]; agonist: MPLA […]) | viability score [3]
COc1ncc(-c2ccc3nccc(-c4ccnnc4)c3c2)cc1NS(=O)(=O)c1ccc(F)cc1F | 1.56 ± 0.067 | 1.79 ± 0.14 | 3.01 ± 0.16 | 0.389 ± 0.051 | 1.2 ± 0.1 | 2.66 ± 0.33 | 0.33 (inactive)
CC(=NOCCCl)C(C)=NOCCCl | 0.946 ± 0.078 | 1.05 ± 0.13 | 1.21 ± 0.042 | 0.909 ± 0.15 | 1.07 ± 0.045 | 1.59 ± 0.2 | 0.585 (inactive)
CC(=O)Nc1ccc(S(=O)(=O)N2CCC(Oc3nc(C)cc(C)n3)C2)cc1 (centres undefined) | 1.13 ± 0.099 | 1.03 ± 0.078 | 0.969 ± 0.033 | 0.988 ± 0.063 | 0.987 ± 0.057 | 0.932 ± 0.15 | 0.998 (active)
O=C(CCCN1CC=C(n2c(=O)[nH]c3ccccc32)CC1)c1ccc(F)cc1 | 0.788 ± 0.06 | 0.828 ± 0.078 | 0.71 ± 0.069 | 0.975 ± 0.052 | 0.932 ± 0.15 | 1.21 ± 0.2 | 0.276 (inactive)
O=C(C=Cc1ccccc1)c1ccc(OC2OC(CO)C(O)C(O)C2O)cc1O (centres undefined) | 1.18 ± 0.068 | 1.03 ± 0.082 | 0.94 ± 0.07 | 1.02 ± 0.039 | 1.32 ± 0.087 | 1.2 ± 0.17 | 0.986 (active)
O=C(CCCCCCNC(=O)c1cnc(N(c2ccccc2)c2ccccc2)nc1)NO | 1.14 ± 0.067 | 0.318 ± 0.026 | 0.797 ± 0.15 | 0.954 ± 0.08 | 2.78 ± 0.69 | 3.16 ± 1 | 0.95 (active)
NC(=O)OCC(COC(N)=O)c1ccccc1 | 1.06 ± 0.079 | 1.02 ± 0.05 | 1.04 ± 0.095 | 1.16 ± 0.26 | 0.945 ± 0.062 | 0.94 ± 0.11 | 1 (active)
CCCc1nc2ccccc2c(NC(=O)CN2CCOCC2)c1CC.O=C(O)C(=O)O | 1.01 ± 0.078 | 1.12 ± 0.093 | 1.01 ± 0.059 | 1 ± 0.048 | 1.48 ± 0.27 | 1.16 ± 0.13 | 1 (active)
Cn1nc(CNS(=O)(=O)c2cccc(C(F)(F)F)c2)c2c1CCCC2 | 0.981 ± 0.052 | 0.98 ± 0.092 | 1.21 ± 0.13 | 0.987 ± 0.085 | 1.06 ± 0.15 | 1.05 ± 0.27 | 0.926 (active)
Cc1c(Cl)cccc1Nc1ccccc1C(=O)O | 1.16 ± 0.17 | 1.14 ± 0.3 | 0.887 ± 0.052 | 0.938 ± 0.043 | 1.34 ± 0.26 | 1.13 ± 0.28 | 1 (active)
Cc1ccc2c(c1)C1(c3ccccc3)Nc3ccc(C)cc3C1(c1ccccc1)N2 (centres undefined) | 0.878 ± 0.082 | 0.904 ± 0.078 | 0.86 ± 0.085 | 0.864 ± 0.071 | 0.996 ± 0.14 | 0.969 ± 0.19 | 1.02 (active)
CC12C=CC(CO)(O1)C1C(=O)NC(=O)C12 (centres undefined) | 1.26 ± 0.1 | 1.07 ± 0.066 | 0.838 ± 0.082 | 0.907 ± 0.047 | 0.469 ± 0.027 | 0.32 ± 0.027 | 0.783 (active)
O=C1NC(=O)[C@@H](c2cn3c4c(cccc24)CCC3)[C@@H]1c1c[nH]c2ccccc12 | 1.1 ± 0.051 | 1.02 ± 0.17 | 1.12 ± 0.13 | 0.971 ± 0.058 | 0.921 ± 0.18 | 0.948 ± 0.27 | 1.01 (active)
O=C(NN=Cc1ccc([N+](=O)[O-])s1)c1ccc(Br)cc1 | 0.968 ± 0.083 | 0.858 ± 0.082 | 0.96 ± 0.09 | 0.395 ± 0.068 | 1.18 ± 0.2 | 1.14 ± 0.28 | 0.996 (active)
O=C(CCn1cnc2ccccc2c1=O)NCC1CCCN1c1ccccc1 (centres undefined) | 1.05 ± 0.054 | 1 ± 0.086 | 0.987 ± 0.046 | 0.983 ± 0.053 | 1.3 ± 0.086 | 1.2 ± 0.14 | 0.995 (active)
Clc1ccc(Nc2nc3nonc3nc2NC2C3CC4CC(C3)CC2C4)cc1 (centres undefined) | 1.15 ± 0.12 | 1.15 ± 0.07 | 1.2 ± 0.096 | 0.702 ± 0.27 | 1.32 ± 0.17 | 1.15 ± 0.16 | 0.931 (active)
CC1Cc2ccccc2N1C(=O)C1CCCN1S(=O)(=O)c1ccc(Cl)cc1 (centres undefined) | 0.835 ± 0.043 | 0.905 ± 0.12 | 1.27 ± 0.25 | 1.01 ± 0.061 | 1.22 ± 0.18 | 1.47 ± 0.52 | 0.97 (active)
Clc1cccc(Nc2nc(-c3ccccn3)cs2)c1 | 0.881 ± 0.15 | 0.379 ± 0.2 | 0.597 ± 0.18 | 0.537 ± 0.092 | 0.658 ± 0.2 | 0.658 ± 0.23 | 0.246 (inactive)
Cn1cc(-c2cc(CNC(=O)c3cncc(F)c3)ccn2)cn1 | 1.12 ± 0.074 | 1.09 ± 0.1 | 0.964 ± 0.033 | 0.966 ± 0.039 | 0.973 ± 0.046 | 1.04 ± 0.2 | 0.995 (active)
COc1ccc(S(=O)(=O)NCc2ccnc(N3CCOCC3)n2)cc1Cl | 1.02 ± 0.052 | 1.02 ± 0.08 | 0.919 ± 0.1 | 1.07 ± 0.06 | 1.07 ± 0.079 | 1.08 ± 0.4 | 1 (active)
Cc1nnc(C)n1N=Cc1ccc(Cl)c([N+](=O)[O-])c1 | 0.797 ± 0.062 | 0.874 ± 0.091 | 1.2 ± 0.1 | 0.898 ± 0.045 | 1.07 ± 0.072 | 1 ± 0.1 | 0.99 (active)
Cc1cc(C(=O)NCc2sc(-c3ccccc3Cl)nc2C)c(C)o1 | 0.883 ± 0.039 | 1 ± 0.081 | 1.09 ± 0.061 | 0.98 ± 0.047 | 1.11 ± 0.25 | 1.27 ± 0.44 | 0.984 (active)
COc1ccc([N+](=O)[O-])cc1NC(=O)c1ccccc1SC | 0.656 ± 0.079 | 0.705 ± 0.14 | 0.88 ± 0.086 | 0.945 ± 0.031 | 1.03 ± 0.23 | 1.17 ± 0.33 | 0.987 (active)
Cn1cnc2cc(NCc3nc4ccccc4n3C)ccc21 | 0.818 ± 0.065 | 1.03 ± 0.078 | 1.01 ± 0.039 | 0.955 ± 0.17 | 1.03 ± 0.15 | 1.03 ± 0.24 | 1 (active)
COc1ccccc1OCCOCCOc1cccc(Br)c1 | 0.883 ± 0.14 | 1.05 ± 0.12 | 0.945 ± 0.087 | 1.05 ± 0.044 | 1.27 ± 0.29 | 1.36 ± 0.24 | 0.802 (active)
Brc1ccc2[nH]cc(-c3nnc4ccc5ccccc5n34)c2c1 | 0.644 ± 0.051 | 0.877 ± 0.042 | 1.7 ± 0.35 | 0.971 ± 0.051 | 1.4 ± 0.1 | 2.08 ± 0.22 | 0.973 (active)
CCOc1ccc2c(c1)C(C)=CC(C)(C)N2 [Prestw-765] | 0.892 ± 0.098 | 1.07 ± 0.055 | 1.11 ± 0.029 | 0.812 ± 0.065 | 0.967 ± 0.052 | 0.997 ± 0.082 | 1 (active)
